MCF10A rereplic = A quantitative high throughput screen for small molecules that induce DNA re-replication in MCF 10a normal breast cells | MCF 10A DNA re-replication, Hoechst nuclear intensity, 48 h | Potency, µM (doses to about 46.1 µM), for inactives: at the top dose activity, positive = re-replication, actives largely listed as activators | 2.9% of 350,000 active | AID 624296, 2012; note: potency is the fitted concentration of half-maximal effect; % of control where 0% means no effect; nearly all actives have a fitted effect of over 50% in size
Giardia kill = Small Molecules that selectively kill Giardia lamblia: qHTS; activity change, % at 7.66 µM, hits read low; AID 540267, 2011; 0.15% of 340,000 active; Giardia lamblia trophozoite viability; in the data active = activity change below about -80%; inconclusive = between about -30% and that limit;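 note: parasites exposed to compound for two days anaerobically before the ATP read; % is set by controls: 0 for no effect and ±100 for the full control effect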
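Luminescent ATP signal served as the viability read-out, measured 15-30 min after adding ATP detection reagent to trophozoites that had been incubated with compounds for 48 hrs at 37 deg C anaerobically at 100 cells/well.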
SW480 rerep = A quantitative high throughput screen for small molecules that induce DNA re-replication in SW480 colon adenocarcinoma cells | 1.8% of 340,000 active | Potency, µM (highest dose often 46.1 µM), without a hit: at the top dose re-replication activation, hits mostly activators | SW480 DNA re-replication, Hoechst DNA content imaging, 48 h; note: potency is the fitted concentration of half-maximal effect; % of control where 0% means no effect; nearly all actives have a fitted effect of over 55% in size
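Image-based DNA-content assay: after two days of treatment, nuclei were labelled with the DNA dye Hoechst and imaged, and hits were compounds raising the count of nuclei showing high fluorescence intensity.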
uPA surface inh = qHTS for Inhibitors of Cell Surface uPA Generation. cell surface uPA generation assay, qHTS. Potency, µM (titrated, usually from 38.3 µM), for inactives: top-dose activity change, negative = inhibition, most hits filed as inhibitors. 0.31% of 330,000 active; active = well fitted inhibition curve with a large enough effect; inconclusive = small, poorly fitted or top-dose-only effect; inactive = no such curve, though single readings can be large or run the other way; tested in mouse RAW 264.7 cells; note: potency is the fitted concentration of half-maximal effect; % is set by controls: 0 for no effect and ±100 for the full control effect; nearly all actives have a fitted effect of over 55% in size
Active calls of the source: *; ? = inconclusive; · = no result shown; [ ] = dose if it differs, or a comment. Hits are enriched below; roughly 4.3% of the tested compounds scored in any of these assays. Unless noted, calls come from the whole dose curve; as a rule, active = well fitted activation curve with a large enough effect; inconclusive = small, poorly fitted or top-dose-only effect; inactive = no such curve, though single readings can be large or run the other way.

SMILES	MCF10A rereplic	Giardia kill	SW480 rerep	uPA surface inh
COc1ccc(OC)c(/C=C/c2nc3ccccc3[nH]c2=O)c1	13µM*	8	21µM*	2%
S=C(NCCN1CCCCC1)Nc1ccc(Br)cc1	0%	31	16µM*	0%
O=C(O)c1ccccc1C(=O)Nc1cc(-c2ccccc2)[nH]n1	1%	-17	-1%	11%
COc1ccc(NC(=O)c2cc3ccccc3cc2O)cc1	4.6µM*	-11	?	-15%
CCOc1cc2c3c(c1)C1(C(=O)N3C(C)(C)CC2C)C(C#N)=C(N)N2C(=C1C#N)Nc1ccccc12 (stereo unspecified)	16µM*	-1	2%	-2%
O=C(CCNC(=O)c1ccc(Cl)cc1)Nc1cccc(S(=O)(=O)N2CCCCC2)c1	-2%	-2	-3%	-5%
COc1cc(C2C(C(=O)Nc3ccccc3C)=C(C)Nc3nc(SCc4cc(C)ccc4C)nn32)ccc1O (stereo unspecified)	·	9	·	·
N=c1n(CCN2CCCCC2)c2ccccc2n1CC(=O)c1ccc(Cl)c(Cl)c1	10µM*	11	?	-5%
CCCn1c(=O)c(C(=O)Nc2ccccc2C(=O)OCC)c(O)c2ccccc21	11µM*	-17	?	·
Cc1ccc(CNC(=O)CN(C(=O)C2(C)CC(=O)N=C3C=CC=CN32)c2ccc(F)cc2)cc1 (stereo unspecified)	-2%	-14	-10%	-1%
O=C1C2C3C=CC(CC3)C2C(=O)N1c1ccc(Cl)cc1Cl (stereo unspecified)	8%	-12	-22%	-7%
CC[C@]12c3[nH]c4ccc(OC)cc4c3CCN1C(=O)C(CC(=O)NCCc1ccccn1)C[C@@H]2C(=O)N1CCN(C(=O)C2CC2)CC1 (stereo partly specified)	7%	-12	?	-9%
NC(=O)C1(NC2CCCCC2)CCN(Cc2ccccc2)CC1	-4%	-3	2%	-3%
O=C(NC12CC3CC(CC(C3)C1)C2)c1ccc(-c2ccc(Cl)cc2)o1	12%	-18	?	-7%
CCN(CC)S(=O)(=O)c1cccc(C(=O)N/N=C/c2ccc([N+](=O)[O-])o2)c1	?	-20	21µM*	-17%
O=C(C[C@@H]1C/C=C\C[C@@H](NC(=O)OCC2c3ccccc3-c3ccccc32)C(=O)OCCNC1=O)N[C@@H](CO)Cc1ccccc1	3%	-5	-6%	-19%
O=C(C[n+]1ccccc1)c1ccc(NC(=O)c2ccccc2)cc1	27%	8	7%	1%
Cc1ccc(-c2cc(=O)c3cc(C)ccc3[nH]2)cc1	?	?	21µM*	1.1µM*
O=C(COC(=O)c1ccccc1C(=O)c1ccc(Cl)c([N+](=O)[O-])c1)NC1CC1	3.3µM*	14	?	-16%
NC(=O)c1ccnc2c(O)cccc12	4%	13	0%	3%
CCOc1ccc(CCNC(=O)CSC(=S)N2CCCC2)cc1OCC	5%	13	-1%	-4%
O=C(NCc1ccccc1)c1cc(-c2cccc(O)c2)on1	?	-20	6.5µM*	2.8µM*
CC(=O)Oc1ccc2c(=O)c(-c3nc4ccccc4s3)coc2c1	-3%	-24	-2%	-10%
O=C(CN1CCN(S(=O)(=O)c2ccccc2)CC1)N1CCc2ccccc21	14%	10	1%	3%
CNC(=O)c1nnsc1S(=O)c1ccc(Cl)cc1 (stereo unspecified)	2.3µM*	-1	?	-15%
SMILES	MCF10A rereplic	Giardia kill	SW480 rerep	uPA surface inh
Cn1cc(/C=N/NC(=O)c2cccc([N+](=O)[O-])c2)c2ccccc21	9%	4	0%	2%
CCCN(CCC)c1ccc(/C=C/c2ccc3cc(OCC)ccc3n2)cc1	?	4	2.1µM*	12%
CCOC(=O)C1CCN(C(=O)COC(=O)CNC(=O)c2ccc(C(C)(C)C)cc2)CC1	-1%	3	-8%	-3%
CN(C)C(=O)CSc1cccc2cccnc12	?	-5	5.2µM*	-15%
Cc1c(Cc2ccc3c(c2)OCO3)sc(NC(=O)c2ccccc2)c1C(N)=O	13µM*	-4	9%	-24%
Cc1cc(C)cc(NC(=O)Cn2nnc(C(=O)NCc3ccccc3Cl)c2N)c1	7%	7	20%	-1%
O=C(COc1ccc(S(=O)(=O)N2CCCCC2)cc1)NCc1ccncc1	1%	25	13%	4%
O=C(O)CC1(CC(=O)NCc2ccc(F)cc2)CCCCC1	3%	28	-2%	-27%
FC(F)(F)c1cccc(Oc2nc(-c3ccccc3)nnc2C(F)(F)F)c1	15µM*	-4	-2%	0%
CC(O)C1CCC2C3CCC4CC(O)CCC4(C)C3CCC12C (stereo unspecified)	0%	·	-8%	·
CCC(=O)N(C1=C(NC(C)C)C(=O)c2ccccc2C1=O)C(C)C	6%	-3	-9%	9%
CCOC(=O)/C(=C\c1cccnc1)C(=O)c1cc(C(C)=O)c(Nc2ccccc2)s1	2.9µM*	-17	3.7µM*	6%
Cc1ccc(NC(=O)CSc2nc3ccccc3c3nc(CCc4c(C)n[nH]c4C)nn23)cc1F	3.7µM*	-9	10µM*	·
O=C1C=C(N2CCCCC2)c2ccccc2C1=O	?	-11	3.3µM*	-16%
NC(CSCC(=O)O)C(=O)O (stereo unspecified)	-1%	·	3%	·
CC(C)CC(=O)N1CCN(Cc2ccc(Cl)cc2)CC1	?	8	-6%	-1%
COc1ccc(NS(=O)(=O)NC(=O)c2c(C)n(C)c3ccccc23)cc1	4%	-8	?	-19%
Cc1ccc(N2C(=O)c3cccc4c([N+](=O)[O-])ccc(c34)C2=O)c2cccnc12	2.6µM*	?	2.1µM*	?
COc1cc(C(C)=O)ccc1OCC(=O)OC(C)C(=O)c1ccc(F)cc1 (stereo unspecified)	9%	-12	-5%	-18%
CC1CC=CC2C1C(=O)N(Cc1ccccc1)C2c1ccc(-c2ccc(N(C)C)cc2)cc1F (stereo unspecified)	·	1	·	·
C/C(=N\OCC(=O)Nc1ccccc1Br)c1cccs1	?	-11	0.15µM*	-2%
Cc1ccccc1OCC(=O)Nc1c2c(nn1C(C)(C)C)CS(=O)(=O)C2	2%	11	18µM*	-1%
COc1cccc(NC(=O)C(OC(=O)c2cnc(C)cn2)c2ccccc2)c1 (stereo unspecified)	0%	-4	-4%	0%
Cc1ccc(S(=O)(=O)NC(=O)NC2CCCCCCC2)cc1	-5%	·	-1%	·
Fc1cccc2sc(Nc3nnc(-c4ccccc4)o3)nc12	23µM*	-17	12%	-12%
COc1ccc(C(=O)NC(C(=O)NCc2ccccc2OC)C(C)C)cc1 (stereo unspecified)	0.92µM*	-7	-44%	1%
CC(=O)NN1C(=O)c2ccccc2NC1c1ccc([N+](=O)[O-])o1 (stereo unspecified)	15%	6	23µM*	?
